Consider ten compounds from PubChem BioAssay (NCATS).

In assay [1] the test system is Zika virus NS2B-NS3 protease. The assay is described as follows: Primary screen GU AMC qHTS for Zika virus inhibitors (AID 1347154).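 Note: 0% = no-inhibitor control and -100% = no-enzyme control; nearly all actives have a fitted effect of over 70% in size.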 Put shortly:
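Unlinked Zika NS2B hydrophilic domain/NS3 protease domain noncovalent complex (25 nM final) in 10 mM Tris-HCl pH 8.0, 0.01% Tween 20, with AMC peptide substrate. Fluorescence (ex 340, em 450 nm) change over 15 min, room temperature; percent inhibition fitted to 4-parameter Hill equation.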
In general terms: qHTS replaces the single test concentration by a dilution series.

Assay [2] can be described thus: Confirmatory screen GU Rhodamine qHTS for Zika virus inhibitors qHTS (AID 1347157). Note: potency is the fitted concentration of half-maximal effect; nearly all actives have a fitted effect of over 70% in size. As to conditions: purified enzyme assay, Rhodamine110 substrate fluorescence, 15 min. In short, it runs like this:
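Enzyme 25 nM in Tris-HCl pH 8.0 + 0.01% Tween 20; compounds up to 114 microM, 15 min RT dark; + Rhod110 substrate 1.5 microM; read t0 and 15 min; delta fluorescence → % inhibition → 4-parameter Hill fit.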

Assay [3] deals with Zika virus NS2B-NS3 protease (unlinked complex). As to the kind of experiment: Primary screen GU Rhodamine qHTS for Zika virus inhibitors: Unlinked NS2B-NS3 protease assay (AID 1347159). Note: potency is the fitted concentration of half-maximal effect; nearly all actives have a fitted effect of over 60% in size. Put shortly:
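Percent inhibition derives from the 15-min fluorescence change (ex 480, em 540 nm), normalized to no-enzyme and no-inhibitor wells. Reactions contained 25 nM NS2B-NS3 complex and 1.5 microM substrate in 10 mM Tris-HCl pH 8.0.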

Assay [4] relates to Zika virus NS2B-NS3 protease (linked construct). The assay is described as follows: Primary screen NINDS Rhodamine qHTS for Zika virus inhibitors (AID 1347160). For activity change, negative = inhibition: % is set by controls: 0 for no effect and ±100 for the full control effect. Note: nearly all actives have a fitted effect of over 55% in size. Note: potency is the fitted concentration of half-maximal effect. In short, it runs like this:
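In 10 mM Tris-HCl pH 8.0 containing 0.01% Tween 20, linked NS2B-NS3 protease (25 nM final) is exposed to test compounds for 15 min. Cleavage of 1.5 microM Rhodamine110 substrate is tracked by fluorescence over 15 min.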

A short description of assay [5]: Confirmatory screen NINDS Rhodamine qHTS for Zika virus inhibitors (AID 1347161). Note: potency is the fitted concentration of half-maximal effect; nearly all actives have a fitted effect of over 60% in size. The following applies: purified enzyme assay, Rhodamine110 substrate fluorescence, 15 min. Put shortly:
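Each compound, titrated, sat 15 min with 25 nM linked protease before 1.5 microM Rhodamine110 substrate went in. Fluorescence gain over the next 15 min, in pH 8.0 Tris with Tween 20, gave Hill-fitted curves.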

Assay [6] is described as follows: Tertiary RLuc qRT-PCR qHTS assay for Zika virus inhibitors (AID 1347169). Note: top concentration of the series differs between compounds; % is set by controls: 0 for no effect and ±100 for the full control effect; nearly all actives have a fitted effect of over 55% in size. In short, it runs like this:
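Orthogonal cell-based readout: luminescence measured 1-1.5 hrs after adding live-cell Renilla substrate to Vero cells that had been infected with ZIKV-RLuc (MOI 1-2) post-compound, incubated 48-72 hrs at 37 degrees C.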
(In general: In qPCR the cycle at which signal appears reflects the starting amount.)

A further assay has as its target Furin (Homo sapiens) (UniProt P09958). The assay is described as follows: Furin counterscreen qHTS for Zika virus inhibitors (AID 1347149).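 Note: purified recombinant full-length human furin enzyme at 5 nM; fluorescence gain from furin cutting a BOC-RVRR-AMC peptide substrate over 15 min; top concentration of the series differs between compounds; plate controls were no-inhibitor control for no effect and no-enzyme control for full effect; nearly all actives have a fitted effect of over 70% in size.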 Put shortly:
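Fluorogenic cleavage of BOC-RVRR-AMC (2 microM final, Km ~15 µM) was monitored (ex 340, em 450 nm) at 37C after 15 min RT preincubation of 5 nM furin with compounds in HEPES pH 7.0 buffer with CaCl2 and Triton X-100. Percent inhibition was fitted to a 4-parameter Hill curve.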
(Counterscreens check selectivity or assay interference.)

The nature of assay [7]: ZIKV-mCherry secondary qHTS for Zika virus inhibitors (AID 1347158). Note: top concentration of the series differs between compounds. Put shortly:
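After overnight seeding at 37 °C, Vero cells receive compound and then ZIKV-mCherry (MOI 1). Following 48-72 h infection, cells are fixed, counterstained with Hoechst, and imaged; percent infected cells is derived from an mCherry intensity cut-off of 450 RFU.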

Assay [8] relates to Zika virus NS2B-NS3 protease (linked construct). The assay is described as follows: 384 well plate NINDS Rhodamine confirmatory qHTS for Zika virus inhibitors (AID 1347164).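 For activity change, negative = inhibition: top concentration of the series differs between compounds; plate controls were no-inhibitor control for no effect and no-enzyme control for full effect.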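 Note: fluorescence from protease cleavage of Ac-LKRR-rhodamine 110 substrate; nearly all actives have a fitted effect of over 65% in size.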 Note: potency is the fitted concentration of half-maximal effect. In short, it runs like this: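 Fluorescence at 485/538 nm was measured 25 minutes after adding 10 microM Ac-LKRR-Rd substrate, in the dark at room temperature. The protease (5, 30 or 60 nM final) had been preincubated ~15 minutes with compound; aprotinin as control.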

The nature of assay [9]: HepG2 cells viability qHTS for Zika virus inhibitors (AID 1347168). Note: % is set by controls: 0 for no effect and ±100 for the full control effect. In short, it runs like this: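 Counter-screen for cytotoxicity of hits from NS2B-NS3 protease qHTS. Overnight-attached cells (2.5 x 10^5 cells/mL, DMEM/4% FBS) were dosed in titration, incubated 24 to 48 hours, then assayed by CellTiter Glo.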
In assay [10] the test system is Zika virus NS2B-NS3 protease (linked construct). The assay is described as follows: Confirmatory screen NINDS AMC qHTS for Zika virus inhibitors (AID 1347152). Note: potency is the fitted concentration of half-maximal effect; nearly all actives have a fitted effect of over 70% in size. Put shortly: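 IC50s from 4-parameter Hill fits of percent inhibition, based on AMC fluorescence gain (340/450 nm) over 15 min with 10 microM Bz-Nle-KRR-AMC. Enzyme: 1 nM linked NS2B-NS3 in Tris-HCl pH 8.0; 15-min compound preincubation.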

For assay [11], the system named is Zika virus NS2B-NS3 protease (unlinked complex). As to the kind of experiment: Confirmatory screen GU AMC qHTS for Zika virus inhibitors (AID 1347153). As to conditions: Recombinant NS2B-NS3 protease, AMC substrate fluorescence. Put shortly: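 Compounds were preincubated 15 min at room temperature with 25 nM noncovalent NS2B-NS3 protease at pH 8.0; AMC substrate added at 10 microM and 15-min fluorescence gain (340/450 nm) converted to percent inhibition, fitted 4-parameter.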

The test system of assay [12] is Zika virus NS2B-NS3 protease (linked). The assay is described as follows: 384 well plate NINDS AMC confirmatory qHTS for Zika virus inhibitors (AID 1347163).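 Note: fluorescence of AMC released from Ac-VKTGKR-AMC peptide cleaved by the protease; top concentration of the series differs between compounds; 0% = no-inhibitor control and -100% = no-enzyme control; nearly all actives have a fitted effect of over 50% in size.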 In short, it runs like this:
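Linked protease 5/30/60 nM final; cpds up to 1 mM final, ~15 min preinc. Substrate Ac-VKTGKR-AMC 30 microM final. RT, dark, 25 min; FI ex 355/em 460; normalized to no-enzyme/no-inhibitor ctrls.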

The nature of assay [13]: qHTS of pediatric cancer cell lines to identify multiple opportunities for drug repurposing: Primary screen for control Hh wild type fibroblast cells (AID 1347106).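 Note: series mostly up to about 46 µM; % is set by controls: 0 for no effect and ±100 for the full control effect; a drop in luminescence marks cytotoxicity and a rise apparent proliferation; nearly all actives have a fitted effect of over 55% in size.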 Put shortly: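 Viability after 48 h compound treatment at 37C, 500-1,000 cells/well, read as ATP luminescence with CellTiter-Glo. Primary screens used 11-point (MIPE, 0.78 nM-46 µM) or 8-point (NPC, 0.59 nM-46 µM) final concentrations; follow-up screens used 11-point dilutions.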

The nature of assay [14]: qHTS of pediatric cancer cell lines to identify multiple opportunities for drug repurposing: Primary screen for Rh30 cells (AID 1347107). Note: series mostly up to about 46 µM; % is set by controls: 0 for no effect and ±100 for the full control effect; nearly all actives have a fitted effect of over 75% in size. In short, it runs like this:
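Cells (500-1,000/well) in growth media were settled 5 h at 37 degrees C, then given compounds for 48 h. Viability was read as CellTiter-Glo luminescence. Primary runs used MIPE at 11 points (0.78 nM-46 µM) and NPC at 8 points (0.59 nM-46 µM); follow-ups used 11 points.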

Assay [15] can be described thus: qHTS of pediatric cancer cell lines to identify multiple opportunities for drug repurposing: Primary screen for Rh41 cells (AID 1347108). Put shortly: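 Following a 5-hour attachment period, cells at 500-1,000/well received compounds and were cultured for 48 hours. CellTiter-Glo was added and luminescence read to estimate viable, metabolically active cells.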
Assay [16] deals with N-terminal Xaa-Pro-Lys N-methyltransferase 1 (Homo sapiens) (UniProt Q9BV86). As to the kind of experiment: qHTS Assay for Inhibitors of N-terminal methyltransferase 1 (NTMT1): LOPAC validation of the NTMT1 SAHH-coupled ThioGlo3 Assay (AID 1347143). The following applies: recombinant NTMT1, SAHH-coupled ThioGlo3 fluorescence. Put shortly: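 Fluorescence read-out (excitation 340nm, emission 450nm) of SAH-derived thiol, measured via SAHH coupling and ThioGlo3, taken immediately and after a 30 min room-temperature reaction, then normalized to the background read. Enzyme: NTMT1 at 125nM; cofactor SAM 100uM in the added reagent.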
N-terminal Xaa-Pro-Lys N-methyltransferase 1 (Homo sapiens), sequence (Q9BV86 whole entry, looked up): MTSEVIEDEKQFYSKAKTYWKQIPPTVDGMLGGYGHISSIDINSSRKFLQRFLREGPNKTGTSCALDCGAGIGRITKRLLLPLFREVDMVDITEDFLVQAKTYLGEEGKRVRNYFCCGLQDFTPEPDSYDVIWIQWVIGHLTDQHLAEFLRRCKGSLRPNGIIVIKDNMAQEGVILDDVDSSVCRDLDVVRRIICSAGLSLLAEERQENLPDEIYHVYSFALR

Assay [17] addresses Lysine-specific demethylase 5B (Homo sapiens) (UniProt Q9UGL1). The assay is described as follows: Optimization screen for KDM5B Histone Demethylases FDH coupled qHTS against the LOPAC library (AID 1347166). Note: 0% is about no effect. In short, it runs like this: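 KDM5BDeltaAP (200nM final) preincubated 10 min with compound, then 12.5uM H3K4Me3, 25uM a-ketoglutarate, ascorbate, Fe(II), NAD+ and FDH added; 50mM HEPES pH 7.5, 0.01% Tween-20. NADH fluorescence (340/450 nm) change over 30 min, room temperature.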

Results filed as inconclusive are left out. Values without a mark were called inactive. Calls of active or inactive are those of the source. Calls come from the whole dose curve; as a rule, active = well fitted curve in the direction sought with a large enough effect; inconclusive = small, poorly fitted or top-dose-only effect, or another doubt; inactive = no such curve, though single readings can be large; an effect the other way counts as inactive or inconclusive.

Furin (Homo sapiens), sequence (P09958 whole entry, looked up): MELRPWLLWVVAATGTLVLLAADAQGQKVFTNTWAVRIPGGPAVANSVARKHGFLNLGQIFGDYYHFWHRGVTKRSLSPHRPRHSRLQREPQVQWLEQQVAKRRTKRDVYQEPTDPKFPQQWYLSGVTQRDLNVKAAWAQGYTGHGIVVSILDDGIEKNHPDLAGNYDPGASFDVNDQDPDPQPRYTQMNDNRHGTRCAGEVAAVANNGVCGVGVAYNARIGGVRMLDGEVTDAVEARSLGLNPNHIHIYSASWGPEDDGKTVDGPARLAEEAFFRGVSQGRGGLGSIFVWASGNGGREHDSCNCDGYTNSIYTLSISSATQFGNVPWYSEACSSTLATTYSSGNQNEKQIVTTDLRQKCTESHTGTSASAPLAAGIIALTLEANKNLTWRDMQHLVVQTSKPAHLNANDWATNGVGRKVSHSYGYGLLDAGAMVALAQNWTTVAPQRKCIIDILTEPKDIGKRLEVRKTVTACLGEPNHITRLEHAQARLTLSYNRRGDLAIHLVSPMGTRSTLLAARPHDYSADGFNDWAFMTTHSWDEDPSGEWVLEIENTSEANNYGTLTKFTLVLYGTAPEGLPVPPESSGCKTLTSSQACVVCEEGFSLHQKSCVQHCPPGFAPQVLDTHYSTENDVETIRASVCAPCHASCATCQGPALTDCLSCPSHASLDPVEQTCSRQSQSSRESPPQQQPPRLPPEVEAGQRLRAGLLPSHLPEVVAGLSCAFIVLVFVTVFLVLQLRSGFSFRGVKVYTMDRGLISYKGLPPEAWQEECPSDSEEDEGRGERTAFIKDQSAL
Lysine-specific demethylase 5B (Homo sapiens), sequence (Q9UGL1 whole entry, looked up): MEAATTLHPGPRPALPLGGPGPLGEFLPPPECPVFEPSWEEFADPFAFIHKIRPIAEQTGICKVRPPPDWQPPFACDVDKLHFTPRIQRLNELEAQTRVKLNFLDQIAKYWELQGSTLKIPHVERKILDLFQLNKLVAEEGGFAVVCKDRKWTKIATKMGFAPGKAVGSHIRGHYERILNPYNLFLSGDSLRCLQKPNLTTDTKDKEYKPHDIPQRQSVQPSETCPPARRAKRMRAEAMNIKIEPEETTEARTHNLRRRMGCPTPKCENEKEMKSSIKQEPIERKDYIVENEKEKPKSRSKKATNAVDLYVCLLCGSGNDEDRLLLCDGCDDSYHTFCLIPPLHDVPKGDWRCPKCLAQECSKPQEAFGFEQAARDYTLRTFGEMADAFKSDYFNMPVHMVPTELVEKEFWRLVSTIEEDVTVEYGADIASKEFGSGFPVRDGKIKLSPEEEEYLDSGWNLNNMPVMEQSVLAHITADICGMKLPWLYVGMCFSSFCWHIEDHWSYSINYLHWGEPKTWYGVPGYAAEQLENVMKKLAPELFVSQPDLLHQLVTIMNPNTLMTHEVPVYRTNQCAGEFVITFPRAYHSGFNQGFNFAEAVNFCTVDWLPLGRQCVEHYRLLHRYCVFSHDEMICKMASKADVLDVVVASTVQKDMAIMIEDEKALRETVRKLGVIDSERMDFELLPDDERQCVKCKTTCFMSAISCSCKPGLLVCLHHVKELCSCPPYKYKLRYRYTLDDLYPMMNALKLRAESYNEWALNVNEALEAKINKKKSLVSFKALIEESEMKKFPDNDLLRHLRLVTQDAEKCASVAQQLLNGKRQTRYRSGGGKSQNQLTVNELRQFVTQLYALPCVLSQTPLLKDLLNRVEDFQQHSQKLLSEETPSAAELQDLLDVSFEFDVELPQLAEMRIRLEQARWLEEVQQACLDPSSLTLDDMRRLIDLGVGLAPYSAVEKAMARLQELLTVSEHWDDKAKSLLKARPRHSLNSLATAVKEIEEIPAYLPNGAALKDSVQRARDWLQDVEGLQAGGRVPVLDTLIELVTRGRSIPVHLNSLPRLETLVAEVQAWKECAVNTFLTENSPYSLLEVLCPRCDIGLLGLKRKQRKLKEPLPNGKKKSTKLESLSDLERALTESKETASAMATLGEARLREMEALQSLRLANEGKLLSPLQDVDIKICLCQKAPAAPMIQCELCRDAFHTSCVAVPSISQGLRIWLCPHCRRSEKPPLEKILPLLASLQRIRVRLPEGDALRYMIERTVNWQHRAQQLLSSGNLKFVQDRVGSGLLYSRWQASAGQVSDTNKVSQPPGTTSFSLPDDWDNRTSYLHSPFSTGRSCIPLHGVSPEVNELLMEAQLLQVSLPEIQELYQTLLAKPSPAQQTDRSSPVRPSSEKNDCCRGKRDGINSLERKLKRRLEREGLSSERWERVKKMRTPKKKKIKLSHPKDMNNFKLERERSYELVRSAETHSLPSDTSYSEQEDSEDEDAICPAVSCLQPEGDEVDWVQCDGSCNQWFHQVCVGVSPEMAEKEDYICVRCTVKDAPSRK

Turning to `O=C(O)CC/C=C\CC[C@H]1[C@@H](N2CCCCC2)[C@@H](O)C[C@@H]1OCc1ccc(-c2ccccc2)cc1`, the compound was called inactive in assay [1].

Regarding `CC1=C(/C=C/C(C)=C/C=C/C(C)=C/CO)C(C)(C)CCC1`, the compound was classed as inactive in assay [1].

For `C=C1CC23CCC4[C@@](C)(CCC[C@@]4(C)C(=O)O)C2CCC1C3` (stereo not given in full), the values for the Potency in assay [2], in [3] and in assay [5] were 39.3 µM (active), 20 µM (active) and 44.1 µM (active), respectively. In addition, the Potency result in assay [4] and in assay [6] was “inactive” in each case.

`CC(C)C1=CCC(C)(O)C(OC2OC(CO)C(O)C(O)C2O)C1` (stereo not given): the Potency entry (with Furin (Homo sapiens); in [6]) was “inactive” in each case. Besides, the Potency in assay [2] was 27.3 µM (active); in assay [3], 22.4 µM (active); in assay [4], 10 µM (active); in assay [5], 7.68 µM (active); in assay [8], 5.62 µM (active). The compound was called inactive in assay [7] and in [9].

As to `CNc1cc(OC)c(C(=O)N[C@H]2CCN(Cc3ccccc3)[C@H]2C)cc1Cl`, the outcome in assay [1] was inactive.

Regarding `CCOc1c2c(c(OCC)c3ccccc13)C(=O)N(c1ccc(CC(=O)NS(=O)(=O)c3ccccc3)cc1)C2`, the Potency result (with Furin (Homo sapiens); in assay [12]; in assay [8]) was “inactive” in each case. Besides, the Potency is 44.1 µM (active) in assay [10]; 44.1 µM (active) in assay [11]; 4.94 µM (active) in assay [2]; 3.98 µM (active) in [3]; 8.91 µM (active) in [4]; 4.41 µM (active) in assay [5]. In assay [9], the compound was called inactive.

With `CN1Cc2c(N)cccc2C(c2ccccc2)C1` (stereo not given), the outcome in assay [13], in assay [14], in [15] and in assay [17] was inactive. In addition, in assay [16], the Potency was 35.5 µM (active).

Turning to `CCCC(=O)Nc1ncnc2c1ncn2[C@@H]1O[C@@H]2COP(=O)(O)O[C@H]2[C@H]1OC(=O)CCC`, in [1], the result was inactive.

In the case of `CCCCC/C=C\C/C=C\CCCCCCCC(=O)O`, the activity change, negative = inhibition in assay [1] was 4.61% [at 6.83 µM].

In the case of `COC(=O)C1=C(C)NC(C)=C(C(=O)OCCCN2CCC(c3ccccc3)(c3ccccc3)CC2)[C@H]1c1cccc([N+](=O)[O-])c1`, in assay [1], the call was inactive.
